Measurements reported in PubChem BioAssay AID626 (Vanderbilt High Throughput Screening Facility, 2007).
Among all 64,000 compounds or so, about 1,900 (3%) were called active.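 Rule for the calls: active = fluorescence rise, raw or as B-score row- and column-corrected plate score, outside the 99.7% band of its plate's samples, either direction; inactive = the rest.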 Shown is part of a subset that was picked to be rich in actives.

The molecules below were run on Muscarinic acetylcholine receptor M1 (assay: M1 muscarinic receptor agonists, primary screen, CHO-M1 cells, Fluo-4 calcium, agonist mode (AID 626)). Conditions: Fluo-4 calcium fluorescence, at 10 µM, stronger effect = higher value.

B-score, inactive:
Oc1c(C(c2ccco2)N2CCC3(CC2)OCCO3)sc2ncnn12 (stereo not given) -0.563
CCOC(=O)Nc1ccccc1N1C(=O)c2ccccc2C1=O -0.565
CCSc1ncnc2c(C#N)c3n(c12)CCCCC3 -0.0416
O=C(Oc1ccc2c(c1)CCC2)N1CCOCC1 -0.594
c1cnc(NC2C3CC4CC(C3)CC2C4)nc1 (stereo not given) 2.24
CCCc1cc(=O)oc2c(C)c(O)c(CN3CCCCC3)cc12 0.177
CC(Nc1nc(N2CCCC2)nc2ccccc12)c1ccccc1 (stereo not given) 0.0749
CCOC(=O)NCc1ccc2c(c1)OCO2 0.801
COc1cc(OC)cc(C(=O)NCCSCc2ccco2)c1 -0.317
COc1ccc(-c2c3c(=O)n(C)c(=O)n(C)c3cn2-c2cccc(OC)c2)cc1 0.091
Cc1nn(C(=O)c2ccoc2C)c(N)c1-c1ccccc1 0.366
Cn1c(SCC(=O)c2cccs2)nnc1-c1ccco1 -0.304
O=C(NCc1ccco1)c1cnn2c(C(F)(F)F)cc(-c3ccco3)nc12 0.0458
CCOc1cc(C2C(C(=O)OC)=CN(C3CCCC3)C=C2C(=O)OC)cc(Br)c1O -0.323
CS(=O)(=O)c1ccc2nc(NC(=O)C3CCCCC3)sc2c1 0.229
CCn1c(Cc2ccccc2)nnc1SCc1nc2ccccc2c(=O)[nH]1 0.17
COc1ccc(-c2ccc(-c3noc(-c4ccncc4)n3)c(OC)n2)cc1 -0.565
Cc1nc2ccc(S(=O)(=O)NC(C(=O)N3CCCCCC3)C(C)C)cc2s1 (stereo not given) 0.688
Cc1ccc(CNC(=O)CN2CCN(Cc3ccc(Cl)cc3)C2=O)cc1 -0.559
CCOC(=O)c1cc2n(c1C)-c1ccccc1C2=O 0.122
CCOc1cccc(/C(O)=C2/C(=O)C(=O)N(CCOC)C2c2ccncc2)c1 (stereo not given) -0.0327
CCOC(=O)N1CCC(C(N)=O)CC1 -0.221
Cc1cc(Nc2ccccc2)n(CCC#N)n1 -0.373
O=C(c1cccs1)N1CCN(Cc2ccc3c(c2)OCO3)CC1 0.609
O=C(NCc1cn2ccsc2n1)Nc1cccc(Cl)c1 -0.0716
c1ccc(CSc2nnc(-c3ccco3)n2Cc2ccccc2)cc1 1.61
COc1ccc(C)cc1NC(=O)c1[nH]c(C)c(C(C)=O)c1C 1.04
O=C(c1ccc(=O)[nH]c1)N(Cc1ccco1)C1(C(=O)NC2CCCCC2)CCCCC1 0.118
O=C(c1ccco1)N1CCN(CC(=O)N(C2CCCCC2)C2CCS(=O)(=O)C2)CC1 (stereo not given) 1.21
Fc1ccc2[nH]c3c(N4CCN(Cc5ccc6c(c5)OCO6)CC4)ncnc3c2c1 6.32
CS(=O)(=O)N(CC(=O)N1CCOCC1)c1ccc2c3c(cccc13)CC2 0.155
Cc1cc(C)c2nc(N3CCCC3)c(C#N)cc2c1 0.391
CCOC(=O)N1CCN(C(=O)CSc2nnc(-c3c[nH]c4ccccc34)n2CCOC)CC1 0.791
COc1ccc(C(=O)N(Cc2ccc(N(C)C)cc2)C2CCS(=O)(=O)C2)cc1 (stereo not given) 0.609
COc1ccccc1NC(=O)CSc1nnc(Cc2cccn2C)n1-c1ccc(F)cc1 -0.202
COc1cc2c(cc1NC(=O)CN1CCN(S(=O)(=O)c3ccc(F)cc3)CC1)oc1ccccc12 -1.04
COCC(C)n1c(SCc2ccc(C(=O)OC)o2)nc2ccccc2c1=O (stereo not given) 1.47
N#Cc1nc(-c2ccc(OCc3ccccc3)cc2)oc1NCCCN1CCOCC1 1.06
CN1CCN(CC(=O)Nc2sc3c(c2C#N)CCC(C(C)(C)C)C3)CC1 (stereo not given) -0.211
Cc1cccc2cc(CN(Cc3cccs3)C(c3nnnn3C3CCCC3)C(C)C)c(=O)[nH]c12 (stereo not given) -0.692
COc1ccc(OC)c(S(=O)(=O)N(C)CC(=O)N2CCN(c3ccccc3)CC2)c1 0.148
CCOC(=O)c1ccc(NC(=O)CSc2nnc(COc3ccccc3OC)n2C)cc1 0.692
O=C(OCC(=O)c1cccs1)C1=COCCO1 -0.115
COc1ccc(-c2nn(-c3ccccc3)cc2C(=O)Nc2nc(CC(C)=O)ns2)cc1 0.649
COCCNC(=O)C(c1ccc(C)o1)N(Cc1ccccc1)C(=O)Cn1nnc2ccccc21 (stereo not given) -0.295
COc1ccccc1N1CCN(C(=O)c2cc(-c3ccc(Cl)c(Cl)c3)on2)CC1 -0.0802
Cc1cc(OCCN2CCCC2)ccc1C(C)C -1.57
C=C1c2cc(CC)ccc2NC(=O)N1c1ccc(C)cc1 -1.17
CCOc1ccc(N2C(=O)CC(N(O)c3ccccc3)C2=O)cc1 (stereo not given) 0.335
CCOc1ccc(NCCC(=O)c2ccc3c(c2)OCO3)cc1 -0.0168
CC(=O)Nc1ccc(S(=O)(=O)NCCc2ccccc2)cc1 -0.0675
COc1ccc(NC(=O)C2CCCN(S(=O)(=O)c3cccc4cccnc34)C2)cc1 (stereo not given) 0.324
CN(C)c1ccc(NC(=O)c2ccncc2)c2ccccc12 0.268
COc1cccc(-c2nn(C)c3sc(C(=O)N4CCN(c5ccccc5)CC4)cc23)c1 -0.654
O=C(CC1Oc2ccccc2NC1=O)NCCCN1CCN(Cc2ccccc2)CC1 (stereo not given) -0.153
CCOC(=O)C1CCCN(C(=O)Cn2ncc3c(=O)oc4ccc(C)cc4c32)C1 (stereo not given) -0.657
COc1ccc(CNC(=O)c2cc3c(=O)n4ccccc4nc3n(CC3CCCO3)c2=N)cc1 (stereo not given) 0.00619
O=C(Nc1cc(N2CCOCC2)ncn1)NC1(C(F)(F)F)Oc2ccc(Cl)cc2O1 (stereo not given) 0.249
CCOC(=O)c1c(N)c(C#N)nn1-c1ccccc1C(=O)OC -0.00838
CC(=O)c1ccc(N2C(=NC(=O)C(C)C)SC3CS(=O)(=O)CC32)cc1 (stereo not given) -0.587
COc1ccc(NC(C)=O)cc1NC(=O)CN1CCN(C2c3ccccc3-c3ccccc32)CC1 0.8
CC1(C)CC(CCC(=O)Nc2ccccc2Cl)C(=O)O1 (stereo not given) 0.285
CC1CCN(Cc2nc3c(c(=O)n(C)c(=O)n3C)n2CCc2ccccc2)CC1 0.945
CCc1ccc(Nc2ncc3c(n2)CC(c2ccco2)CC3=O)cc1 (stereo not given) 0.24
CCOC(=O)C1CCN(C(=O)Nc2ccc(Cl)cc2)CC1 0.00389
COc1ccc2oc(=O)c(C(=O)O)cc2c1 -0.167
O=C(CC1NCCNC1=O)Nc1ccc(Oc2ccccc2)cc1 (stereo not given) 1.02
COC(=O)c1ccccc1NC(=O)c1cncc(Br)c1 0.529
O=C(CNS(=O)(=O)c1ccc(Br)s1)NCc1ccc2c(c1)OCO2 -0.057
CCC(=O)N(Cc1cc2cc(OC)ccc2[nH]c1=O)c1ccccc1C -0.55
CCOC(=O)c1sc(NC(=O)C(CC)Sc2nccn2C)nc1C (stereo not given) 0.459
CC(=O)Nc1cccc(Oc2cc(C#N)c(C#N)cc2N2CCOCC2)c1 0.0039
COc1cccc(N2CC(C(=O)Nc3c(C)cccc3C)CC2=O)c1 (stereo not given) -0.0783
CC1=C2C(=O)OC(c3ccoc3)C2(C)CCC1 (stereo not given) -1.22
CCN(CC)CCN1C(=O)C(=O)/C(=C(/O)c2ccc(OC)c(OC)c2)C1c1ccccn1 (stereo not given) -0.817
Cc1nc2cc(S(=O)(=O)C(F)(F)F)ccc2s1 0.0196
CCOc1ccc2cc(C#N)c(SCC(=O)OC)nc2c1 -0.798
CCCCCNC(=O)Cc1ccc(OC)cc1 1.29
CCOC(=O)c1sc(NC(=O)CSc2nnc(-c3ccco3)o2)c(C(=O)OCC)c1C -0.0997
O=C1CCCN1CCCNc1ncnc2c1[nH]c1ccccc12 -0.55
COC(=O)c1ccccc1NC(=O)CN(Cc1ccccc1)S(C)(=O)=O 0.117

B-score, active:
CCOc1ccc(CN(Cc2ccco2)C(c2cccs2)c2nnnn2C(C)(C)C)cc1 (stereo not given) 17.1
Cn1c(C(=O)NCCc2ccsc2)cc2c(=O)n(C)c3ccccc3c21 3.97
O=C(CSc1nc2ccccc2o1)N1CCN(c2ccc(Cl)cc2)CC1 20.1
O=C(Nc1cccc(NC(=O)N2CCN(c3ccccc3)CC2)c1)N1CCN(c2ccccc2)CC1 5.66
c1ccc2c(c1)OCC(CNc1ncnc3nc[nH]c13)O2 (stereo not given) 104
CCOC(=O)C1CCCN(C(=O)c2ccc(CS(=O)(=O)c3ccc(Br)cc3)o2)C1 (stereo not given) -2.11
COc1ccccc1N1CCN(C(=O)c2c(-c3c(Cl)cccc3Cl)noc2C)CC1 4.97
CCCC(=O)Nc1cccc(-c2cn3ccsc3n2)c1 -2.92
COc1ccc(C(C(O)C(=O)c2c[nH]c3ccccc23)N2CCN(c3ccccc3)CC2)cc1 (stereo not given) 3.3
CCCN1CC=C2C(C#N)=C(N)C(C#N)(C#N)C(c3cc(OC)ccc3OC)C2C1 (stereo not given) 47
COc1ccccc1NC1=NC(c2ccc(Cl)cc2)N=C(N)N1 (stereo not given) 2.75
COc1ccccc1N1CCN(C(=O)c2cn(-c3ccccc3)nc2-c2cccnc2)CC1 5.33
COc1ccccc1Cc1nc(-c2ccc(C)cc2)no1 3.86
O=C(COC(=O)CCc1c[nH]c(=O)[nH]1)Nc1ccccc1Cl 2.4
CCOC(=O)c1cc2n(c1N)-c1ccccc1C2=O 145
CC(C[N+](C)(C)C)OC(N)=O (stereo not given) 67.7
Cc1ccc(S(=O)(=O)Nc2ccc3ncccc3c2)cc1 3.16
Cc1ccc(C(=O)COc2cccc(NC(=O)c3ccco3)c2)cc1 1.03
c1cnn(-c2cc(N3CCOCC3)ncn2)c1 -2.54
